Measured values from PubChem BioAssay AID463115 (University of Pittsburgh Molecular Library Screening Center, 2010).
About 130 (0.059%) of roughly 220,000 compounds were called active. Cut-off read from the data, not from the text of the source: active = inhibition above about 25%; inactive = the rest. Shown is part of a subset that was picked to be rich in actives.

Target: Furin (Homo sapiens) (UniProt P09958)
Test: furin protease activity blockers – biochemical, fluorescence intensity, primary screen (AID 463115)
Settings: purified furin, fluorogenic substrate cleavage, hits give high values; at 30 µM unless noted

Furin (Homo sapiens), sequence (P09958 108-714 limits assumed): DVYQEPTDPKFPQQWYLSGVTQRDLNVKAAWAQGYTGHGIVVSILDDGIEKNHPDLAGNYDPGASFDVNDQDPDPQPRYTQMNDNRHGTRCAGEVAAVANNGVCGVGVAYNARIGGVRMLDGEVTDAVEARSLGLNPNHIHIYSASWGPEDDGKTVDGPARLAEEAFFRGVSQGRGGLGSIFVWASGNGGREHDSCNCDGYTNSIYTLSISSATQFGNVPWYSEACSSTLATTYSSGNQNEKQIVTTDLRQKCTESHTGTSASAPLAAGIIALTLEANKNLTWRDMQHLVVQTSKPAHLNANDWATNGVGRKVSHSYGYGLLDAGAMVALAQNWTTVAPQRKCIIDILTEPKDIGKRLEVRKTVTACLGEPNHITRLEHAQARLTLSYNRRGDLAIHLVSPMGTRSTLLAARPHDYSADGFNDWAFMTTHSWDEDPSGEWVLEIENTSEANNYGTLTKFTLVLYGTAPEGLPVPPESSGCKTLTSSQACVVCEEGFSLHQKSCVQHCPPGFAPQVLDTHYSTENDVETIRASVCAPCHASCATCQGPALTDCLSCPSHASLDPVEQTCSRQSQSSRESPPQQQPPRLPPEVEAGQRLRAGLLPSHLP

inhibition, active:
OC(CNCC1CCCO1)Cn1c2ccc(Br)cc2c2cc(Br)ccc21 (stereo unspecified) 31.4% [at 20 µM], CCCC(=O)NC(C)C(c1cccs1)N1CCN(c2ccccc2)CC1 (stereo unspecified) 25.4% [at 20 µM]

inhibition, inactive:
CC1=NN(C(=O)Cc2ccc(C)cc2)C(O)(c2cccnc2)C1 (stereo unspecified) -14% [at 20 µM], CC(C)(C)NC(=O)c1cccc(NC(=O)Cc2ccc(Br)cc2)c1 -14.8%, CCc1cc(Br)ccc1NC(=O)C1CCCO1 (stereo unspecified) -9.19% [at 20 µM], C=CCn1c(Cn2nnc3ccccc32)nnc1SCC(=O)N/N=C/c1cc(Br)cc(OC)c1O 1.52% [at 20 µM], Cc1nc(CNS(=O)(=O)c2cc([N+](=O)[O-])ccc2C)cs1 10.1%, O=C(NCc1cccnc1)Nc1cccc(NC(=O)NCc2cccnc2)c1F -13.7%, CCCNS(=O)(=O)c1ccc(CCC(=O)N2CCCC2)cc1 -15.5%, Nc1c(NCCc2ccccc2)c2ccccc2oc1=O -0.514%, CSc1ccccc1-c1nnc(-c2ccc(Cl)cc2)o1 -17.9% [at 20 µM], Cc1ccc(NC(=S)N(CCN(C)C)Cc2cccs2)cc1C -9.92%, CC1=C[C@H]2Cc3cc(C)cc(C)c3S(=O)(=O)[C@@H]2C=C1 -14.9%, CCOC(=O)CCCNC(=O)COC(=O)c1cc(Br)c(Br)s1 -22.9%, Cc1c(Br)cc(C(=O)N2CCCCCC2)c(C)c1C -19.1% [at 20 µM], C=CC(COCc1ccccc1)N(Cc1ccccc1)S(=O)(=O)c1ccccc1Br (stereo unspecified) -14.6%, O=C(/C=C/NNC(=O)c1cccc(Br)c1)c1ccccc1 0.209% [at 20 µM], O=C1CCCc2nn(-c3ccccc3)nc21 -13.3% [at 20 µM], Clc1ccc(C[n+]2cc(-c3ccccc3)n3c2CCC3)cc1 -20.2%, Cc1cc(NC(=O)CSc2nc3ccccc3n2CC(C)C)no1 -16.9%, Fc1ccc(COc2cccc(-c3n[nH]c(=S)o3)c2)cc1 -11.9%, O=C1CC(Cc2ccc(Cl)cc2)C(=O)N1c1cc(Cl)ccn1 (stereo unspecified) 7.89%, CC(C)(C)NC(=O)NC(=O)COC(=O)Cc1ccc(Cl)cc1Cl -11.5%, CCCCc1ccc(NC(=S)N2CCCC(CO)C2)cc1 (stereo unspecified) -6.03%, CCC(=O)NC(Nc1nc2ccc(C)cc2s1)(C(=O)OC)C(F)(F)F (stereo unspecified) -11.3% [at 20 µM], CCC(C)(C)NC(=O)CN(C(=O)C(=O)Nc1ccc2c(c1)OCCO2)C(C)(C)CC -14.5%, Cc1ccc(-c2cc(C(F)(F)F)n3ncc(C(=O)N4CCCCC4c4cccnc4)c3n2)cc1 (stereo unspecified) -31.6%, Cc1ccc2nc(COc3ccc(N(C)S(=O)(=O)c4ccccc4)cc3)cc(=O)n2c1 -21.2%, CCOn1c(=O)c(=O)n(O)c2ccccc21 -4.13%, CC1=C(C)C(=O)OC(C(C)C2CCC3C4CC=C5CC(OC6OC(COC7OC(CO)C(O)C(O)C7O)C(O)C(O)C6O)CC(O)C5(C)C4CCC23C)C1 (stereo unspecified) -28.1%, CSc1ccc(C(=O)C2CCCN(C(=O)c3ccc(C)nc3)C2)cc1 (stereo unspecified) -11.4%, COc1cc(/C=N\NC(=O)c2nonc2N)c(OC)cc1Br -19.8%, CCOc1ccc(NC(=S)NC(=O)/C=C/c2ccc(OC)cc2)c([N+](=O)[O-])c1 -14.6%, Cn1c(=O)c2c(ncn2CC(COCc2ccccc2Cl)OCc2ccccc2Cl)n(C)c1=O (stereo unspecified) -9.34% [at 20 µM], COCCN1C(=O)N[C@@H](CCc2ccccc2)[C@H](C(C)=O)[C@H]1C -15.4%, CC1CN(S(=O)(=O)c2ccc(C(=O)NN3CCN(C)CC3)cc2)CC(C)O1 (stereo unspecified) -23.8%, O=C(c1cccc([N+](=O)[O-])c1)N1CCN(C(=O)c2ccco2)CC1 -10.7%, CC(C)C1Nc2c(C(=O)O)cccc2C(Nc2ccccc2C(=O)O)C1(C)C (stereo unspecified) -28%, O=C(NNc1cc(Cl)ccc1Cl)c1cccnc1Cl -21.6%, CC(=O)c1sc(NC(=O)c2cccc3ccccc23)nc1C -10.7% [at 20 µM], CCn1c(=O)c([N+](=O)[O-])c(NCc2ccc3c(c2)OCO3)c2ccccc21 -12.9%, COCCNc1nc2nonc2nc1N1CCCC1c1nccs1 (stereo unspecified) -8.2%, Cn1c(CCCOc2ccc(Cl)cc2Cl)n[nH]c1=S -27%, CNC(=S)N/N=C/c1cn(Cc2ccc(C)cc2)c2ccccc12 -4.13%, O=C1CCCC(O)=C1C=NCCc1ccccc1 -20.8%, O=C(C1=C[C@H](c2coc3ccccc3c2=O)C[C@H](OCc2ccc(CO)cc2)O1)N1CCN(Cc2ccccc2)CC1 -22.1%, Cc1cc(Cl)c(S(=O)(=O)N(C)C)cc1OCC(N)=O -12.9% [at 20 µM], N#Cc1ccccc1NC(=O)COc1c(Br)cc(Br)c2cccnc12 -14.7%, COC(=O)C1=C(N)Oc2c(oc(CO)cc2=O)C1c1c(F)cccc1Cl (stereo unspecified) -27.8%, Clc1ccc(-c2nnc(-c3ccccc3)nc2N2CCSCC2)cc1 -4.61% [at 20 µM], Cc1ccc(C2(C(F)(F)F)N=C3Sc4cc(C)cc(C)c4N3C(=O)N2)cc1 (stereo unspecified) -11.5% [at 20 µM], COc1cc(OC)c(C(=O)OC(C)C(=O)Nc2cc(C(F)(F)F)ccc2Cl)cc1OC (stereo unspecified) -12.3%, CCN(CC)c1ccc(NC(=O)C2CCC(CNc3c(N4CCCC4)c(=O)c3=O)CC2)c(C)c1 (stereo unspecified) -28.8%, S=c1[nH]nc(NCCc2ccccc2)s1 -19.4%, C=C(C)Cn1c(C)cc(C)c(S(=O)(=O)c2ccccc2C)c1=O 5.86% [at 20 µM], O=C(/C=C/c1ccccc1)Nc1nnc(SCC(=O)c2ccc3ccccc3c2)s1 -20.8%, NC(N)=NCCCc1cn(CC(=O)N2CCNCC2)nn1 -18.6%, O=C(c1ccc(OC2CCN(C(=O)c3cccnc3)CC2)cc1)N1CCCCCC1 -20.3%, O=C(CC1SCCNC1=O)Nc1ccc(Cl)c(Cl)c1 (stereo unspecified) -21.8%, CSc1nc(C)nc(C2CC2)c1C#N -16.6%, NC(N)=Nc1nc2ccc(Br)cc2c(=O)[nH]1 -13.8%, CCOC(=O)Cn1c(=O)oc2cc(S(=O)(=O)NCC3CCCO3)ccc21 (stereo unspecified) -8.46%, CCCN(CCC)CC(O)COc1ccccc1C(=O)Nc1ccccc1 (stereo unspecified) -22.6%, CCO[C@H]1OC(C(=O)N2CCCCCCC2)=C[C@@H](c2ccc(C(F)(F)F)cc2)[C@@H]1CCCO -28%, COc1ccc(CCNC(=O)C(=O)NCc2ccccc2C)cc1OC -21%, C[n+]1ccc(/C=C/c2c[nH]c3ccccc23)cc1 3.06%, CCN=C1S/C(=C\c2cc(Br)ccc2OCC(=O)OCC)C(=O)N1CC -4.2%, C/C=C/C(=O)Nc1ccc(N2CCN(c3ccc(C(F)(F)F)cn3)CC2)nc1 -27.8%, O=C(O)Cc1csc(NC(=O)CSc2nnnn2-c2ccc(O)cc2)n1 -27.1%, CC(NC(=O)Nc1ccccc1)C(c1cccs1)N1CCN(c2ccccc2)CC1 (stereo unspecified) -13.8%, COc1ccc(CCNc2cc(C)nc3c(-c4ccc(Cl)cc4)c(C)nn23)cc1OC 9.61%, COc1ccc2c(CC(=O)OCC(=O)Nc3ccccc3[N+](=O)[O-])coc2c1 -10.8%, CCc1ccc(NC(=O)CC2C(=O)NCCN2C(=S)Nc2ccccc2)cc1 (stereo unspecified) -22.7%, CCC(C)(C)NC(=O)C(c1cccc(OC)c1OC)N(CC(C)C)C(=O)CCC(=O)Nc1cc(C)on1 (stereo unspecified) -14.8%, O=c1[nH]c(CCl)nc2cc(-c3ccc(Cl)cc3)sc12 -0.616% [at 20 µM], CCN(C(=O)CSc1nnc2ccccn12)C1CCS(=O)(=O)C1 (stereo unspecified) -27.8%, CC(C)(O)C#Cc1ncc(C(F)(F)F)cc1Cl -28.4%, CC(C)c1cc(C(N)=O)c(NC(=O)c2cccc(COc3ccc(Br)cc3)c2)s1 -15.1% [at 20 µM], Cc1cc(C(=O)N2CCC(C(=O)O)CC2)c(C(F)(F)F)o1 -9.96%, CC1(C)CC(=O)C(N=Nc2ccc(S(=O)(=O)N3CCCCCC3)cc2)=C(O)C1 -26.5%, Cn1c(SCC(=O)Nc2ccc(Cl)cc2)nc(O)cc1=O -15%, C#CCO[C@@H]1C[C@H](n2cnc3c(=O)[nH]c(NC(=O)C(C)C)nc32)O[C@@H]1CO -9.33%, CCn1c(-c2cccnc2Cl)nc2cc(C)c(C)cc21 -16.4%, CN(C)c1ccnc2sc3c(=O)n(-c4ccc(Cl)cc4)cnc3c12 -7.85% [at 20 µM], Cn1c(=O)n(C)c2cc(NS(=O)(=O)c3ccc(F)cc3)ccc21 -20.7%, CC(C)(C)C(=O)OCc1nc(-c2ccc(O)c(O)c2)cs1 -19.6%, C=CCOC(=O)C1=C(C)NC(C)=C(C(=O)OCC=C)C1c1cccs1 -8.1% [at 20 µM], Cc1ccccc1NC(=O)Nc1ccccc1N1CCCCC1 -10.3%, Cc1ccc(/C=C/C(=O)O)cc1S(=O)(=O)N1CCC(Cc2ccccc2)CC1 -29.9%, NNC(=O)c1cnn(-c2ccccc2)c1C(F)(F)F -29%, Cc1nnc(SCC(=O)NC2CCCC2)s1 -7.06% [at 20 µM]
